Test results as given in the supplement of paper PMC8728848.
The entries come from a sample that favours the strongest signals as a whole.

Tests used:
Assay in all cases: glycan array binding signal (z-score within array); higher = stronger binding
Conditions in all cases: glycan notation: IUPAC condensed, linker removed
[1] = molecular target: GlcNAc(b1-2)Man(a1-3)[GlcNAc(b1-4)][GlcNAc(b1-2)Man(a1-6)]Man(b1-4)GlcNAc(b1-4)[Fuc(a1-6)]GlcNAc
Method in brief: (§1)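 From the Consortium for Functional Glycomics database, 3228 arrays were curated, keeping only those whose protein sequence was available. Binding is given as a within-array Z-score averaged across arrays sharing a protein sequence and across linkers. Negative Z-scores can be read as non-binding.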

[2] = molecular target: GlcNAc(b1-3)Gal(b1-4)GlcNAc(b1-2)[GlcNAc(b1-3)Gal(b1-4)GlcNAc(b1-6)]Man(a1-6)[GlcNAc(b1-3)Gal(b1-4)GlcNAc(b1-2)Man(a1-3)]Man(b1-4)GlcNAc(b1-4)GlcNAc
Method in brief: as §1

[3] = molecular target: GlcNAc(b1-3)Gal(b1-4)GlcNAc(b1-3)Gal(b1-4)GlcNAc
Method in brief: as §1

[4] = molecular target: GlcNAc(b1-3)Gal(b1-4)GlcNAc(b1-3)Gal(b1-4)GlcNAc(b1-3)Gal(b1-4)GlcNAc(b1-3)Gal(b1-4)GlcNAc(b1-2)Man(a1-3)[GlcNAc(b1-3)Gal(b1-4)GlcNAc(b1-3)Gal(b1-4)GlcNAc(b1-3)Gal(b1-4)GlcNAc(b1-3)Gal(b1-4)GlcNAc(b1-2)Man(a1-6)]Man(b1-4)GlcNAc(b1-4)[Fuc(a1-6)]GlcNAc
Method in brief: as §1

[5] = molecular target: GlcNAc(b1-3)Gal(b1-4)GlcNAc(b1-3)[GlcNAc(b1-3)Gal(b1-4)GlcNAc(b1-3)]GalNAc
Method in brief: as §1

[6] = molecular target: GlcNAc(b1-3)Gal(b1-4)GlcNAc(b1-6)[Gal(b1-3)]GalNAc
Method in brief: as §1

[7] = molecular target: GlcNAc(b1-3)Man
Method in brief: as §1

[8] = molecular target: Man(a1-2)Man(a1-3)[Man(a1-2)Man(a1-6)]Man
Method in brief: as §1

[9] = molecular target: Man(a1-2)Man(a1-3)[Man(a1-2)Man(a1-6)]Man(a1-6)[Man(a1-2)Man(a1-2)Man(a1-3)]Man(b1-4)GlcNAc(b1-4)GlcNAc
Method in brief: as §1

[10] = molecular target: Man(a1-2)Man(a1-6)[Man(a1-3)]Man(a1-6)[Man(a1-2)Man(a1-2)Man(a1-3)]Man
Method in brief: as §1

[11] = molecular target: Man(a1-3)[Man(a1-6)]Man(b1-4)GlcNAc(b1-4)GlcNAc
Method in brief: as §1

[12] = molecular target: Man(a1-3)[Man(a1-6)]Man(b1-4)GlcNAc(b1-4)[Fuc(a1-6)]GlcNAc
Method in brief: as §1

[13] = molecular target: Neu5Ac(a2-3)Gal
Method in brief: as §1

[14] = molecular target: Neu5Ac(a2-3)Gal(b1-3)GalNAc
Method in brief: as §1

[15] = molecular target: Neu5Ac(a2-3)Gal(b1-3)GlcNAc(b1-3)Gal(b1-3)GlcNAc
Method in brief: as §1

[16] = molecular target: Neu5Ac(a2-3)Gal(b1-4)GlcNAc(b1-2)Man
Method in brief: as §1

[17] = molecular target: Neu5Ac(a2-3)Gal(b1-4)GlcNAc(b1-3)Gal(b1-4)GlcNAc(b1-6)[Gal(b1-3)]GalNAc
Method in brief: as §1

[18] = molecular target: Neu5Ac(a2-3)Gal(b1-4)GlcNAc(b1-6)[Neu5Ac(a2-3)Gal(b1-3)]GalNAc
Method in brief: as §1

[19] = molecular target: Neu5Ac(a2-3)Gal(b1-4)[Fuc(a1-3)]GlcNAc(b1-3)GalNAc
Method in brief: as §1

[20] = molecular target: Neu5Ac(a2-3)Gal6S(b1-4)GlcNAc
Method in brief: as §1

[21] = molecular target: Neu5Ac(a2-3)[GalNAc(b1-4)]Gal(b1-4)GlcNAc
Method in brief: as §1

[22] = molecular target: Neu5Ac(a2-6)Gal(b1-4)GlcNAc(b1-2)Man(a1-3)Man(b1-4)GlcNAc(b1-4)GlcNAc
Method in brief: as §1

[23] = molecular target: Neu5Ac(a2-6)Gal(b1-4)GlcNAc(b1-2)Man(a1-3)[GlcNAc(b1-2)Man(a1-6)]Man(b1-4)GlcNAc(b1-4)GlcNAc
Method in brief: as §1

[24] = molecular target: Neu5Ac(a2-6)Gal(b1-4)GlcNAc(b1-2)Man(a1-6)Man(b1-4)GlcNAc(b1-4)GlcNAc
Method in brief: as §1

[25] = molecular target: Neu5Ac(a2-6)Gal(b1-4)GlcNAc(b1-2)Man(a1-6)[Man(a1-3)]Man(b1-4)GlcNAc(b1-4)GlcNAc
Method in brief: as §1

[26] = molecular target: Neu5Ac(a2-6)Gal(b1-4)GlcNAc(b1-6)[Gal(b1-3)]GalNAc
Method in brief: as §1

[27] = molecular target: Neu5Ac(a2-6)GlcNAc(b1-4)GlcNAc(b1-4)GlcNAc
Method in brief: as §1

[28] = molecular target: Neu5Ac(b2-6)GalNAc
Method in brief: as §1

[29] = molecular target: Neu5Gc(a2-8)Neu5Gc(a2-3)Gal(b1-4)GlcNAc(b1-3)Gal(b1-4)GlcNAc
Method in brief: as §1

B1: AidA (Burkholderia cenocepacia) (protein)
chain: MSRVTDVLVSFDTETILKKYPNPSKNPAAPTLIDWRYVYMVTNQDNVISGQAGGELDLKAQVGDLIRWRETSLSLGFENQVVFYKFIGNVGNDLISTPTPRVAEASIPVPNTSKPEVPTCQKVANYYWSSECLKVGRVTYHFQFQIIDRNCQSQGCFSWDPFISIHN
For B1, the “glycan array binding signal (z-score)” value [1] was -0.375, the “glycan array binding signal (z-score)” value [2] was 2.61 and the “glycan array binding signal (z-score)” value [3] was 0.86. For the same binder, the “glycan array binding signal (z-score)” value [4] was -0.735, the “glycan array binding signal (z-score)” value [5] was -0.928 and the “glycan array binding signal (z-score)” value [6] was -0.57. For the same binder, the “glycan array binding signal (z-score)” value [7] was -0.022, the “glycan array binding signal (z-score)” value [8] was -0.113 and the “glycan array binding signal (z-score)” value [9] was 0.274. For the same binder, the “glycan array binding signal (z-score)” value [10] was -0.364, the “glycan array binding signal (z-score)” value [11] was -0.131 and the “glycan array binding signal (z-score)” value [12] was 1.97. For the same binder, the “glycan array binding signal (z-score)” value [13] was -0.347, the “glycan array binding signal (z-score)” value [14] was -0.739 and the “glycan array binding signal (z-score)” value [15] was -0.146. The “glycan array binding signal (z-score)” value [16] was 1.58, the “glycan array binding signal (z-score)” value [17] was -0.559 and the “glycan array binding signal (z-score)” value [18] was -0.108. For the same binder, the “glycan array binding signal (z-score)” value [19] was 1.86, the “glycan array binding signal (z-score)” value [20] was -0.261 and the “glycan array binding signal (z-score)” value [21] was -0.388. For the same binder, the “glycan array binding signal (z-score)” value [22] was -0.123, the “glycan array binding signal (z-score)” value [23] was -0.443 and the “glycan array binding signal (z-score)” value [24] was -0.428. The “glycan array binding signal (z-score)” value [25] was 0.17, the “glycan array binding signal (z-score)” value [26] was -0.153 and the “glycan array binding signal (z-score)” value [27] was -0.74. For the same binder, the “glycan array binding signal (z-score)” value [28] was 0.412 and the “glycan array binding signal (z-score)” value [29] was -0.459.
